Results filed as inconclusive are left out. Unmarked numbers belong to inactive results. Active and inactive are the calls of the source. Calls follow the shape of the dose curve; as a rule, active = well fitted inhibition curve with a large enough effect; inconclusive = small, poorly fitted or top-dose-only effect; inactive = no such curve, though single readings can be large or run the other way.
molecular target: N-terminal Xaa-Pro-Lys N-methyltransferase 1 (Homo sapiens) (UniProt Q9BV86); assay: Orthogonal qHTS for Inhibitors of N-terminal methyltransferase 1 (NTMT1): ThioGlo Assay; details: NTMT1 SAHH-coupled ThioGlo fluorescence, 30 min; series mostly up to 84.5 µM; activity, negative = inhibition: at the top concentration
Sequence (Q9BV86 whole entry, looked up): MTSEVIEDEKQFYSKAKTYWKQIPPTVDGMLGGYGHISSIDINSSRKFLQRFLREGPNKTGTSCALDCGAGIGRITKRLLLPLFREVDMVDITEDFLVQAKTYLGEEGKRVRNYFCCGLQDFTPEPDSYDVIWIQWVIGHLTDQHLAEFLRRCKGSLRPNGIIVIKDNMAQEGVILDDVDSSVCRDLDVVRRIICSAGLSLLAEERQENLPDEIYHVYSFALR
Excerpt: Assay Submitter (PI): Rong Huang Ph.D. Purdue University, West Lafayette, IN 47907 The N-terminal methytransferase 1 is the first methyltransferase that methylates protein alpha-N-amines and plays an important role in regulating cell mitosis, chromatin interactions and DNA repair. It is observed to be over-expressed in various cancer patient tissues like malignant melanoma and colorectal cancer tissues. Knockdown of NTMT1 in cancer cells causes cell mitotic defects and enhances sensitivity to DNA damaging chemotherapeutics. […] These critical cellular processes in which NTMT1 is implicated, coupled with emerging links to cellular dysfunction, strengthen the inference that NTMT1 is a compelling novel anticancer target. Progress have been made in understanding the molecular properties of NTMT1 and the biological consequences of protein alpha-N-terminal methylation, but there are no specific small molecule probes available for NTMT1 to fully characterize its MTase activity. To address this unmet need, a panel of assay is created and established to enable quantitative high-throughput screening (qHTS) for novel, potent, and selective small molecule NTMT1 inhibitors. Two orthogonal qHTS that use different reagents (ThioGlo vs. MTaseGlo) are developed for primary robotic screening against the NCATS chemical library of more than 400,000 small molecules. Identified inhibitors are reacquired, validated, and further characterized. […] Early Translation Branch (ETB) National Center for Advancing Translational Sciences (NCATS) National Institute of Health (NIH)
Materials: NTMT1 enzyme, substrate SPKRIA, control peptide RCC1-6 is provided by the Huang laboratory. MTaseGlo Assay: PROTOCOL TABLE; SEQUENCE No. (e.g., 1, 2, 3, etc.); […] (e.g., Cells, Incubation, Reagent, etc.); VALUE; DESCRIPTION 1; Enzyme; 3 uL; Dispense enzyme mixture (final concentrations of 125 nM NTMT1) into Greiner 1536-well black / solid bottom assay plate (Greiner Bio One, Monroe, NC). 2; Compounds; 23 nL; Compounds (at various concentration) and 1uM final concentration of RCC1-6 (SPKRIA) control were transferred via a Kalypsys Pin Tool (Wako USA) equipped with a 1536-slotted pin array (Wako Automation, Richmond, VA). 3; Incubation; 1 min; Incubate at room temperature. 4; Substrate; 1 uL; Dispense 1 uL of substrate solution (100uM SAM, 10uM SAHH, 15uM ThioGlo3 final concentration) was added to the wells bringing the final assay volume to 4uL. The assay plate was covered with metal lids. 5; Detection; Fluorescence; Initial fluorescence readout (background signal) was detected using the ViewLux microplate imager with an excitation filter of 340 nm and 450 nm emission filter. 6; Incubation; 30 min; Assay plates were incubation at room temperature in the dark. 7; Detection; Fluorescence; Final fluorescence readout was detected using the ViewLux microplate imager with an excitation filter of 340 nm and 450 nm emission filter. The data was normalized to the background fluorescence.

Row | Structure (SMILES) | Potency | activity, negative = inhibition [%]
1 | NC(=O)CI | 6.89 µM (active) | 
2 | CN[C@@H]1C[C@@H](c2ccc(Cl)c(Cl)c2)c2ccccc21 |  | 33.8
3 | C[N+]1(C)CCN(c2ccccc2)CC1 | 2.74 µM (active) | 
4 | NC1CCc2cc(O)c(O)cc2C1 (stereo unspecified) | 10.9 µM (active) | 
5 | C[N+]1(C)C2CCC1CC(OC(=O)c1c[nH]c3ccccc13)C2 (stereo unspecified) | 1.94 µM (active) | 
6 | C[N+](C)(C)CC#CCN1CCCC1=O | 1.54 µM (active) | 

From PubChem BioAssay AID1645875 (National Center for Advancing Translational Sciences (NCATS), 2021)
